Data as given in PMC4336329 (PLoS ONE, 2015).
The whole screen tested about 310,000 compounds, of which about 14,000 (4.5%) showed an effect of 50% or more. Effects have a minus sign here. The entries come from a sample that favours strong results as a whole.

target: human ether-à-go-go-related gene (hERG) potassium channel (human, UniProt Q12809); test: primary screen, population patch clamp on CHO cells stably expressing hERG; higher = less effect of the substance
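Also: peak tail current of the secondary pulse compared with the same well before compound.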

human ether-à-go-go-related gene (hERG) potassium channel, sequence (Q12809 whole entry, looked up): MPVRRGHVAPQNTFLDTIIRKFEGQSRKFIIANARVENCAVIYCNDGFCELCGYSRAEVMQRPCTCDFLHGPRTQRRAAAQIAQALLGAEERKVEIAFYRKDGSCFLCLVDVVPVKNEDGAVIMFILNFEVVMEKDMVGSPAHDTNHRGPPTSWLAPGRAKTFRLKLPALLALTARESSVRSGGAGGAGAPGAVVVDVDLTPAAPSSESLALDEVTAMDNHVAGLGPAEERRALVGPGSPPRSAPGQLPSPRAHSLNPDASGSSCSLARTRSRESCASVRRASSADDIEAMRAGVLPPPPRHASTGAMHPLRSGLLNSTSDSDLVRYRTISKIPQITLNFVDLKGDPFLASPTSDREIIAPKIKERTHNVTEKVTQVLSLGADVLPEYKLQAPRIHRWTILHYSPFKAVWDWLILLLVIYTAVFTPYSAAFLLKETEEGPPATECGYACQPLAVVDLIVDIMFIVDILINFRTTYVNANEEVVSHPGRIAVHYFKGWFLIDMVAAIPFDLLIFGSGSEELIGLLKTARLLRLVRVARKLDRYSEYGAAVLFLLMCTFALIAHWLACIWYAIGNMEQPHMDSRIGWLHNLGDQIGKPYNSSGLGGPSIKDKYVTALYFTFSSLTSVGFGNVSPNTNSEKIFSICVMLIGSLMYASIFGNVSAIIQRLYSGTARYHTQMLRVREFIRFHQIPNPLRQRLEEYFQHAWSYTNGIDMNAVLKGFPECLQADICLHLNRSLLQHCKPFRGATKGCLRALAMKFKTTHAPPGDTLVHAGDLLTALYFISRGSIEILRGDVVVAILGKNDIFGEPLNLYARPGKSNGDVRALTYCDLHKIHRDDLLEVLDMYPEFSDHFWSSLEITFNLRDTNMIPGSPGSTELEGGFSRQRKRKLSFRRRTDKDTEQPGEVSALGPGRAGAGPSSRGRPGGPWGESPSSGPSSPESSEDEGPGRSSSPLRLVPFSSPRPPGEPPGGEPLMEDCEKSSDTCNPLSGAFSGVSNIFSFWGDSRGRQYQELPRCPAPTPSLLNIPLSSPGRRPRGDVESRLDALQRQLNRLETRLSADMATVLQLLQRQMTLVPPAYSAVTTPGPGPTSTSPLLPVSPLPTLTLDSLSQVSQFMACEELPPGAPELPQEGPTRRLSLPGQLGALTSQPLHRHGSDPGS

SMILES | hERG current change (%, negative = inhibition) at 10uM
O=C(Nc1nc(-c2cc(Cl)sc2Cl)cs1)c1ccc(Br)s1 | -6.05%
O=C(COC(=O)c1cc(Cl)ccc1O)NCCNC(=O)COC(=O)c1cc(Cl)ccc1O | 21.4%
COc1ccc(C2=NN(C(=O)CSc3nc(=O)n4ccc(C)cc4n3)C(c3ccc(C)cc3)C2)cc1 (stereo not shown) | 5.1%
CCCCOc1ccc(/C=N/NC(=S)Nc2cccc(C)c2C)cc1 | -15.8%
Cc1cc(NC(=O)COc2c(C)cccc2C)no1 | 22.3%
Cc1ccc(-c2nnc(N3CCCCC3)c3ccccc23)cc1S(=O)(=O)NCC1CCCO1 (stereo not shown) | -16%
CCn1c(CCNC(=O)c2ccc(OC)cc2)nnc1SCc1ccc(Cl)cc1Cl | -65.6%
O=C(c1cccc(F)c1)N1CCC(c2nc3ccccc3s2)CC1 | -49.9%
O=C1CSC(c2cn(-c3ccccc3)nc2-c2cc3ccccc3oc2=O)N1Cc1ccccc1 (stereo not shown) | 5.85%
Cc1ccc(NC(=O)/C(=C\c2cccnc2)NC(=O)c2ccccc2)cc1 | -46%
COc1ccc(OCC(=O)O/N=C(\N)c2ccc(OC)c(OC)c2)cc1 | 7.84%
C=CCN(CC=C)C(=O)C[n+]1ccc(C(N)=O)cc1.[Cl-] | -0.0573%
N#Cc1ccc(C23CC4(C2)[C@H](CN(Cc2ccc(-c5ccccc5)cc2)[C@@H]4c2ccccc2)C3c2ccc(C(F)(F)F)cc2)cc1 (stereo partly shown) | 6.84%
Cc1nc2ccccc2n1-c1nc(-c2ccco2)cc(C(F)(F)F)n1 | 5.46%
Oc1ccc(Nc2nc(-c3ccc(O)cc3)cs2)cc1 | 18.9%
COc1ccc(-n2c(Cc3cccn3C)nnc2SCC(=O)Nc2cccc(OC)c2)cc1 | -23.4%
Cc1ccc(/C=C2\SC(N3CCCC3)=NC2=O)cc1 | -22.4%
Cc1ccc(NC(=O)CSc2nnc(C)n2-c2ccccc2)cc1 | -3.7%
CC(C)(C)NC(=O)CN(C(=O)CCC(=O)Nc1nccs1)c1ccc(F)cc1 | 12.6%
c1ccc(-c2noc(CC3CCCCC3)n2)nc1 | 6.32%
O=C(NCc1ccccc1)C(c1ccc(F)cc1)N(Cc1ccco1)C(=O)c1ccccn1 (stereo not shown) | -24.4%
Cc1ccc(NC(=S)N(CCCN2CCN(C)CC2)Cc2cccs2)cc1C | -57%

SMILES | hERG current change (%, negative = inhibition) at 10uM
CCC(C)(C)NC(=O)c1cc(S(=O)(=O)N2CCCCC2)ccc1N1CCOCC1 | -13.4%
CCOC(=O)C1CCCN(C(=O)c2ccc(Cl)cc2)C1 (stereo not shown) | 0.557%
CN=c1sc2ccccc2n1CC(O)COc1ccccc1 (stereo not shown) | -57.5%
Cc1ccc(CNC(=O)C2CCCN(c3ncnc4c3nc3n4CCCCC3)C2)cc1 (stereo not shown) | -49%
NS(=O)(=O)c1cc(C(=O)O)c(NCc2ccco2)cc1Cl | 14.7%
O=C(O)C(=O)O.O=C(c1ccc(F)cc1)N1CCN(C2CCC(c3ccccc3)CC2)CC1 (stereo not shown) | -76%
Cc1ccc(S(=O)(=O)N2CCOCC2)cc1C(=O)Nc1ccc2c(c1)CCC2 | -10.6%
c1ccc(CNc2nc(-c3ccccn3)nc3ccccc23)cc1 | -43.5%
Cc1cc(NC(=O)CSc2nc3c(C)c(C)ccc3cc2C)no1 | -44.6%
CCOc1ccc(CCNC(=O)c2ccc(S(=O)(=O)N3CCCC3)cc2)cc1OCC | -8.47%
Cc1ccc(C2CCN(C(=S)NC3CCCCC3)C2)cc1 (stereo not shown) | -5.82%
COc1ccc(S(=O)(=O)Cc2ccc(C(=O)N3CCOCC3)o2)cc1 | 1.23%
COc1cccc(C(=O)NCc2cccnc2)c1 | 1.54%
CC(C)CNc1nc(S(=O)(=O)c2ccccc2)c(Cl)s1 | -11.5%
O=S(=O)(c1cnc[nH]1)N1CCN(c2ccc(F)cc2)CC1 | -3%
Cc1ccc([N+](=O)[O-])cc1NC(=O)CN1CCCCC1 | -11.7%
COc1ccc(Br)cc1CN1CCCC(C(=O)N2CCCCC2)C1.O=C(O)C(=O)O (stereo not shown) | -55.8%
O=C(CN1CCCCC1)Nc1ccccc1NC(=O)CN1CCCCC1 | 3.83%
Cc1ccc(NC(=O)CSc2nc(N)c3c4c(sc3n2)CSC(C)(C)C4)cc1 | 14.2%
CC(/C=C/c1ccccc1)=N/NC(=O)c1cc([N+](=O)[O-])cc([N+](=O)[O-])c1 | 8%
CCC(CC)C(=O)Nc1ccncc1 | 23.9%
O=C(Nc1ccccc1N1CCN(C(=O)c2ccccc2)CC1)c1ccc(Cl)cc1 | -73.2%

SMILES | hERG current change (%, negative = inhibition) at 10uM
O=C(NCCN1C(=O)S/C(=C\c2ccc(OC(F)F)cc2)C1=O)c1cnccn1 | -57.1%
CCOc1ccc2nc(N(CCCN(C)C)C(=O)c3ccc4c(c3)CCCC4)sc2c1.Cl | -14.1%
C=CCn1c(=O)c2c(nc3n2CCN3c2cccc(Cl)c2C)n(C)c1=O | -15%
COc1ccc(C(CNC(=O)C(=O)Nc2ccc3c(c2)OCCO3)N2CCN(C)CC2)cc1 (stereo not shown) | -45.1%
CC(Oc1ccc(Br)cc1)C(=O)N(C)CC(=O)Nc1ccc(N2CCOCC2)cc1 (stereo not shown) | 2.99%
CCc1cc2c(cc3c(=O)n(CC(=O)NCCCN(CC)CC)nc(CC)n32)s1 | -34.9%
CCN(Cc1nc(-c2cccc(Cl)c2)no1)CC1CCCO1 (stereo not shown) | 1.7%
Cc1ccc(NC(=O)CSc2nc(=O)n(CCN3CCOCC3)c3c2CCCC3)cc1 | -27.5%
CN1CCN(c2ccc(Cl)cc2NC(=O)c2ccc(=O)n(C)n2)CC1 | -58.3%
CC(C)=CCN1CCN(Cc2ccc(Oc3ncccn3)cc2)CC1CCO (stereo not shown) | 9.1%
COc1ccc(CC(C)N2CCN(Cc3ccccc3)CC2)c(OC)c1 (stereo not shown) | -75.3%
CCOC(=O)C1CCCN(CCC(=O)Nc2ccc(Br)c(C)c2)C1.Cl (stereo not shown) | -36.1%
CCCCCCn1c(N)c(C(=O)NCCN2CCOCC2)c2nc3ccccc3nc21 | -8.61%
CC(CSc1nnnn1-c1ccccc1)Cn1c(N2CCCC2)nc2c1c(=O)[nH]c(=O)n2C (stereo not shown) | -45.1%
COc1ccccc1C(=O)Nc1ccccc1N1CCN(C(=O)c2ccc(Cl)cc2)CC1 | -82.1%
Cc1ccc(CSc2nc3sc(C)c(C)c3c(=O)n2Cc2ccco2)cc1 | -6.19%
COc1nc(-c2ccc(Cl)cc2Cl)nc2ccccc12 | 6.59%
CCc1ccc(CC2(O)CC(C)N(C)CC2C)cc1 (stereo not shown) | -29.7%
COc1cccc(CN2CCCC(C(=O)c3ccccc3SC)C2)c1O (stereo not shown) | -77.5%
CCn1c(NCc2ccc(OC)cc2)nc2ccccc21 | -21.7%
O=C(NCc1ccco1)c1sc2ccccc2c1Cl | -9.84%
CCOc1ccc(C2c3[nH]c4ccccc4c3CCN2Cc2cn(CC)nc2C)cc1 (stereo not shown) | -63.6%

SMILES | hERG current change (%, negative = inhibition) at 10uM
CCN(CC)CCNC1=NCCn2c1cc1cc(OC)ccc12.Cl | -66.6%
CCOC(=O)C1(CCCc2ccccc2)CCN(C2CCC2)CC1 | -74.8%
COCCCNC(=O)CNC(=S)N(Cc1ccccc1F)C1CCCCC1 | 4.18%
O=c1c2ccccc2nc(/C=C/c2cccc([N+](=O)[O-])c2)n1CCCO | -43%
CCCN(CC(=O)Nc1ccccc1C)C(=O)C1CCN(c2ncnc3sc(C)c(C)c23)CC1 | -76.2%
Cc1noc(C)c1S(=O)(=O)N1CCCC(C(=O)NCc2ccccn2)C1 (stereo not shown) | 3.78%
CS(=O)(=O)Nc1ccc(C(=O)N2CCN(c3ccccc3)CC2)cc1 | -61.9%
COc1cccc(NC(=S)N(CCN2CCCCC2)Cc2ccco2)c1 | -43.9%
COc1ccc(Oc2c(C)oc3c(CN(C)C)c(O)ccc3c2=O)cc1 | -1.88%
CC(C)=CCN1CCN(Cc2cccc3c2OCO3)CC1CCO (stereo not shown) | -12.6%
Cc1ccc(SC(C)c2nc(-c3cccnc3)no2)cc1 (stereo not shown) | -30.5%
COc1ccc(-n2c(SCC(=O)NCc3cccs3)nnc2-c2ccoc2C)cc1 | -78%
O=C1c2cccc3cccc(c23)C(=O)N1CCCN1CCN(c2ccc(F)cc2)CC1 | -69.2%
O=C(O)C1=CC2c3ccccc3C1c1ccccc12 | 17.4%
CSc1ccccc1C(=O)C1CCCN(Cc2c(C)n(C)n(-c3ccccc3)c2=O)C1 (stereo not shown) | -16.2%
CCc1c(C)nc2ncnn2c1N1CCC(C(=O)Nc2ccccc2)CC1 | -44.4%
O=C(CCN1CCCCC1)N=Nc1c(O)[nH]c2ccccc12 | 11.3%
Cc1noc(C)c1S(=O)(=O)N1CCC(C(=O)NC2CCN(Cc3ccccc3)CC2)CC1 | -25%
CN1CCN(C(=O)/C(=C\c2cccs2)NC(=O)c2ccccc2)CC1 | -75.3%
